# This is part of a sample that, as a whole, favours compounds with a hit. Of some 83,000 tested, about 20% had one in any assay.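 Compound tested at a single concentration for 48 hours in 96-well plates; a percent growth value below 10 was scored as active.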 Values without a mark were called inactive. Activity calls are given as the source filed them.
# What was measured:
# Experiment in all cases: NCI-60 one-dose screen, 48 h (100 = growth as untreated, 0 = no growth, -100 = all killed)
# Conditions in all cases: 10 µM unless noted
# SR leukemia = tested on: SR leukemia
# RPMI-8226 leukemia = tested on: RPMI-8226 leukemia
# OVCAR-8 ovarian = tested on: OVCAR-8 ovarian
# OVCAR-5 ovarian = tested on: OVCAR-5 ovarian
# OVCAR-4 ovarian = tested on: OVCAR-4 ovarian
# SK-OV-3 ovarian = tested on: SK-OV-3 ovarian
# IGROV1 ovarian = tested on: IGROV1 ovarian
# OVCAR-3 ovarian = tested on: OVCAR-3 ovarian
# HS 578T breast = tested on: HS 578T breast
# NCI/ADR-RES ovarian = tested on: NCI/ADR-RES ovarian
# T-47D breast = tested on: T-47D breast
# BT-549 breast = tested on: BT-549 breast
# MDA-MB-435 melanoma = tested on: MDA-MB-435 melanoma
# SW-620 colon = tested on: SW-620 colon
# MCF7 breast = tested on: MCF7 breast
# HCT-116 colon = tested on: HCT-116 colon
# HCC-2998 colon = tested on: HCC-2998 colon
# KM12 colon = tested on: KM12 colon
Compound,growth (SR leukemia),growth (RPMI-8226 leukemia),growth (OVCAR-8 ovarian),growth (OVCAR-5 ovarian),growth (OVCAR-4 ovarian),growth (SK-OV-3 ovarian),growth (IGROV1 ovarian),growth (OVCAR-3 ovarian),growth (HS 578T breast),growth (NCI/ADR-RES ovarian),growth (T-47D breast),growth (BT-549 breast),growth (MDA-MB-435 melanoma),growth (SW-620 colon),growth (MCF7 breast),growth (HCT-116 colon),growth (HCC-2998 colon),growth (KM12 colon)
CCCCCCCCn1ccc2cc(NC(=O)Cn3cc(CN4CCN(CC)CC4)nn3)ccc21,2.27% (active),-10.7% (active),83%,94%,81.5%,99.6%,88.6%,66.8%,86.2%,97.7%,58.2%,71.8%,-84% (active),-43% (active),38.9%,61.8%,-12.2% (active),77.8%
COc1ccc(C/C(C)=C(/c2ccc(OCCN3CCCCCC3)cc2)c2ccc(OC(=O)NCc3ccccc3)cc2)cc1,-43.2% (active),52.8%,92.4%,91.5%,76%,95.3%,93%,75.1%,75%,86.8%,50.8%,100%,95.3%,81.4%,29.9%,64.7%,89.1%,80.9%
O=C1Nc2ccc(F)cc2/C1=C\c1nc(-c2ccccc2F)n2ccccc12,66.7%,96.8%,80.6%,67.2%,110%,101%,75.5%,126%,103%,74.4%,88%,102%,101%,44.9%,47.9%,44.2%,100%,97.2%
C/C(=C(/c1ccc(Cl)cc1)c1ccc(OCCCN(C)C)cc1)c1ccc(Cl)cc1,-2.36% (active),55.6%,96.1%,101%,104%,120%,85.7%,86.3%,87.1%,97.7%,69.1%,111%,92.6%,64%,34.3%,52.4%,101%,79.9%
Cc1ccc2[nH]c(=O)c3c(c2c1)OC(N)=C(C#N)C31C(=O)c2cccc3cccc1c23 (stereo not drawn),92.9%,97.8%,103%,97.4%,89.4%,105%,90%,101%,93.9%,102%,85.8%,102%,97.6%,101%,88.2%,101%,106%,94.4%
Oc1c(CN2CCCC2)cc(COCc2ccccc2)c2cccnc12,12.4%,16.7%,9.92% (active),43.1%,14.3%,-4.92% (active),16.4%,18.1%,64.5%,-7.48% (active),5.66% (active),27.2%,33.5%,22.3%,10% (active),9.16% (active),49.7%,28.7%
Cn1cc(-c2csc(-c3cn(C(=O)OC(C)(C)C)c4ccccc34)n2)c2ccnc(Cl)c21,26%,68.7%,48.2%,51.3%,9.63% (active),71.3%,69.5%,61.3%,66.1%,60%,29.1%,84.2%,78.8%,56.2%,33.3%,30%,83.5%,50.4%
COc1cc2c(/C=C3\C(=O)Nc4ccccc43)c(C(=O)O)[nH]c2cc1C,91.3%,87%,103%,59.1%,95.3%,129%,-10% (active),108%,137%,84.1%,113%,102%,105%,120%,72%,96.5%,103%,99.8%
Cc1ccc(-c2nc(C(Cl)Cl)nc3cc(C)nn23)cc1,9.7% (active),33.4%,14.7%,2.16% (active),-21.5% (active),-12.7% (active),6.31% (active),-24.3% (active),-11.4% (active),6.39% (active),40.9%,55.5%,12%,-28.5% (active),20.6%,6.95% (active),-69.3% (active),-9.44% (active)
COc1ccc(Cc2cnc(NC(=O)c3sc4ccccc4c3Cl)s2)cc1,9.94% (active),28.3%,18.7%,48.4%,60.5%,33.9%,25.9%,-8.48% (active),8.78% (active),6.4% (active),34.5%,34.7%,-39.1% (active),25%,17.5%,15.1%,25.6%,16.7%
C/C(=C(\c1ccc(OCCN2CCCCCC2)cc1)c1ccc(OC(=O)Cc2ccccc2)cc1)c1ccc(Cl)cc1,-44.9% (active),-40.2% (active),9.9% (active),67.6%,36.7%,60.7%,64.5%,19.8%,23.4%,56.6%,10%,67.5%,41.6%,-34.7% (active),3.78% (active),4.58% (active),13.6%,22.1%
COc1ccc(C2=Nc3c(N)ncnc3NC(c3cccc(Nc4ccnc5cc(C(F)(F)F)ccc45)c3)C2)cc1 (stereo not drawn),5.09% (active),11.8%,67.9%,92.3%,67.2%,69.3%,66.4%,78.2%,55.3%,65.3%,62%,80.7%,19.1%,62.3%,30.1%,40%,72.1%,47.1%
O=C(/C=C/C12c3ccccc3C(c3ccccc31)C1C(=O)NC(=O)C12)c1ccccn1 (stereo not drawn),-8.33% (active),-27.6% (active),1.98% (active),21%,35.3%,5.83% (active),-12.3% (active),-8.72% (active),40.1%,11.3%,9.45% (active),11%,-23.7% (active),-1.62% (active),10.4%,-65% (active),16.5%,1.06% (active)
CO[C@H](C(=O)[C@@H](O)[C@@H](C)O)[C@@H]1Cc2cc3cc(O[C@H]4C[C@@H](O[C@H]5C[C@@H](O)[C@H](O)C(C)O5)[C@H](O)C(C)O4)c(C)c(O)c3c(O)c2C(=O)[C@H]1O[C@H]1C[C@@H](O[C@H]2C[C@@H](O[C@H]3C[C@@H](OC)[C@H](O)C(C)O3)[C@@H](O)C(C)O2)C(O)(O)C(C)O1 (stereo partly drawn),13.5%,9.26% (active),9.53% (active),14.5%,21.7%,14.6%,22.3%,9.32% (active),25.3%,87.3%,0.438% (active),-20.1% (active),-30.5% (active),22%,4.2% (active),6.1% (active),-13.7% (active),9.69% (active)
Oc1c(Cl)cc(Cl)c2ccc(Cn3cc(-c4cccc(C(F)(F)F)c4)nn3)nc12,-15.6% (active),8.24% (active),80%,94.5%,65.9%,107%,85.2%,15%,74.9%,104%,58.9%,75%,73.9%,28.7%,42.3%,14%,99.5%,100%
COC(=O)/C=C1/SC(=Nc2cccc(Cl)c2)N(CCc2c[nH]c3ccc(O)cc23)C1=O,-8.45% (active),-23.9% (active),-4.55% (active),58.7%,24.9%,86.6%,4.15% (active),3.41% (active),27.7%,18.4%,12.6%,0.746% (active),15.9%,0.219% (active),15.9%,-33% (active),2.25% (active),18.9%
CC(=O)Nc1c(Cl)cc(Cl)c2c1Cc1cc([N+](=O)[O-])ccc1-2,47.9%,87.1%,74.8%,108%,9.59% (active),87.3%,91.2%,80.5%,65.4%,83.5%,70.6%,92.7%,85.9%,80.6%,76.8%,45.8%,94.3%,86.4%
COc1ccc(C2=Nc3c/c(=C\c4c(O)[nH]c5cc(Cl)ccc45)ccc3=N2)cc1,17%,62.8%,71.9%,77.5%,90.8%,46.4%,86.9%,27%,81.7%,56.4%,71.7%,77.5%,3.01% (active),57.9%,36.2%,70.7%,73.6%,49.5%
Cc1ccc(C)c2c1C(O)(C#Cc1ccccc1)c1ccccc1C2(O)C#Cc1ccccc1 (stereo not drawn),123%,18.9%,59.3%,81.3%,47.7%,75%,-12.5% (active),63.3%,72.5%,71.1%,38.5%,68%,47.9%,53.5%,28.9%,43.3%,87.4%,50.1%
CCCCCCCCn1ccc2cc(NC(=O)Cn3cc(CN4CCCCCC4)nn3)ccc21,-13.1% (active),-9.08% (active),30%,35.6%,51%,97.6%,52.2%,10.1%,65.7%,55.1%,-47.4% (active),96.8%,-85.3% (active),-78.3% (active),-23.2% (active),-77.3% (active),-80.9% (active),-27.8% (active)
CN1CCN(Cc2cc(NC(=O)c3cccc(C#Cc4cccc5[nH]nc(N)c45)c3)cc(C(F)(F)F)c2)CC1,-28.7% (active),11.2%,41%,36.1%,24.8%,81.6%,11.1%,64.1%,22.3%,50.8%,49%,46%,-21.4% (active),-45.2% (active),-23.4% (active),-86.8% (active),-70.9% (active),13.7%

# From PubChem BioAssay (NCI)
